# Where two headings read alike, the source gives them in different places.
# Legend:
# ABL1 = test system: ABL1; design: species or system human, MV4-11 + K-562 + COLO205 + SK-N-BE2 + OVCAR-8; settings: read-out: apparent Kd, compound concentrations: 100 nM and 1000 nM (sheet 'Samples'), n = 1
# HCK = test system: HCK; design: species or system human, MV4-11 + K-562 + COLO205 + SK-N-BE2 + OVCAR-8; settings: read-out: apparent Kd, compound concentrations: 100 nM and 1000 nM (sheet 'Samples'), n = 1
# LCK = test system: LCK; design: species or system human, MV4-11 + K-562 + COLO205 + SK-N-BE2 + OVCAR-8; settings: read-out: apparent Kd, compound concentrations: 100 nM and 1000 nM (sheet 'Samples'), n = 1
# PTK6 = test system: PTK6; design: species or system human, MV4-11 + K-562 + COLO205 + SK-N-BE2 + OVCAR-8; settings: read-out: apparent Kd; compound concentrations: 100 nM and 1000 nM (sheet 'Samples'), CATDS: 7.71683723921405E-2; n = 1
# RIPK2 = test system: RIPK2; design: species or system human, MV4-11 + K-562 + COLO205 + SK-N-BE2 + OVCAR-8; settings: read-out: apparent Kd; compound concentrations: 100 nM and 1000 nM (sheet 'Samples'), CATDS: 0.17287191269560401; n = 1
# RIPK3 = test system: RIPK3; design: species or system human, MV4-11 + K-562 + COLO205 + SK-N-BE2 + OVCAR-8; settings: read-out: apparent Kd, compound concentrations: 100 nM and 1000 nM (sheet 'Samples'), n = 1
# YES1 = test system: YES1; design: species or system human, MV4-11 + K-562 + COLO205 + SK-N-BE2 + OVCAR-8; settings: read-out: apparent Kd, compound concentrations: 100 nM and 1000 nM (sheet 'Samples'), n = 1
# ABL2 = test system: ABL2; design: species or system human, MV4-11 + K-562 + COLO205 + SK-N-BE2 + OVCAR-8; settings: read-out: apparent Kd, compound concentrations: 100 nM and 1000 nM (sheet 'Samples'), n = 1
# BCR = test system: BCR; design: species or system human, MV4-11 + K-562 + COLO205 + SK-N-BE2 + OVCAR-8; settings: read-out: apparent Kd, compound concentrations: 100 nM and 1000 nM (sheet 'Samples'), n = 1
# Q6ZSR9 = Q6ZSR9 (human, UniProt Q6ZSR9); design: species or system MV4-11 + K-562 + COLO205 + SK-N-BE2 + OVCAR-8; settings: read-out: apparent Kd; compound concentrations: 100 nM and 1000 nM (sheet 'Samples'), CATDS: 3.5510221653806698E-2; n = 1
# RET = test system: RET; design: species or system human, MV4-11 + K-562 + COLO205 + SK-N-BE2 + OVCAR-8; settings: read-out: apparent Kd, compound concentrations: 100 nM and 1000 nM (sheet 'Samples'), n = 1
# TNK1 = test system: TNK1; design: species or system human, MV4-11 + K-562 + COLO205 + SK-N-BE2 + OVCAR-8; settings: read-out: apparent Kd, compound concentrations: 100 nM and 1000 nM (sheet 'Samples'), n = 1
# CSNK2A1;CSNK2A3 = test system: CSNK2A1;CSNK2A3; design: species or system human, MV4-11 + K-562 + COLO205 + SK-N-BE2 + OVCAR-8; settings: read-out: apparent Kd; compound concentrations: 100 nM and 1000 nM (sheet 'Samples'), CATDS: 2.30931474147829E-2; n = 1
# FYN = test system: FYN; design: species or system human, MV4-11 + K-562 + COLO205 + SK-N-BE2 + OVCAR-8; settings: read-out: apparent Kd, compound concentrations: 100 nM and 1000 nM (sheet 'Samples'), n = 1
# Chain of Q6ZSR9 (Q6ZSR9 whole entry, looked up): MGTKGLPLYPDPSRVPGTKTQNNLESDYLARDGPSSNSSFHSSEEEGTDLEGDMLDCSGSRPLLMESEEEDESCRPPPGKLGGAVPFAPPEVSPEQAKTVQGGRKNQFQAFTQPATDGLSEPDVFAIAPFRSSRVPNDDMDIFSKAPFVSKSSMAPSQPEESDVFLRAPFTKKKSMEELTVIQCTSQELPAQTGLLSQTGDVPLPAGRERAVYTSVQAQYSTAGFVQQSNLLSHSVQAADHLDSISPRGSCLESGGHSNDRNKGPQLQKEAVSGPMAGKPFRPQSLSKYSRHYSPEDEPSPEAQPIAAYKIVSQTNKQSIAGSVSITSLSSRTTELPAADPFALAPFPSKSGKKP
smiles,measurement,setting,value
CN1CCN(Cc2cccc(-c3ccc4c(Nc5ccc(Oc6ccccc6)cc5)ccnc4c3)c2)CC1 [GW578342X],potency estimated from few doses,ABL1; CATDS: 7.7551536280391298E-2,1560 nM
same,potency estimated from few doses,HCK; CATDS: 0.21487500019283201,115 nM
same,potency estimated from few doses,LCK; CATDS: 8.3289760013849606E-2,1190 nM
same,potency estimated from few doses,PTK6,1600 nM
same,potency estimated from few doses,RIPK2,177 nM
same,potency estimated from few doses,RIPK3; CATDS: 0.10117998061927,638 nM
same,potency estimated from few doses,YES1; CATDS: 0.46544607401261401,32.3 nM
COc1cccc(-n2cnc3c(N/N=C/c4ccncc4)ncnc32)c1 [GW813360X],potency estimated from few doses,ABL1; CATDS: 0.132287686029187,2030 nM
same,potency estimated from few doses,ABL2; CATDS: 0.19344614583088601,869 nM
same,potency estimated from few doses,BCR; CATDS: 0.226928346430948,659 nM
CN1CCN(Cc2ccc(NC(=O)Nc3ccc(N(C)c4ccnc(Nc5ccc(CS(C)(=O)=O)cc5)n4)cc3)cc2)CC1.Cl [GW827654A],potency estimated from few doses,ABL1; CATDS: 3.4576588551286799E-2,1820 nM
same,potency estimated from few doses,ABL2; CATDS: 5.6323659121428699E-2,400 nM
same,potency estimated from few doses,BCR; CATDS: 3.6645994259317798E-2,1440 nM
same,potency estimated from few doses,Q6ZSR9,1630 nM
same,potency estimated from few doses,RET; CATDS: 0.30394920877794601,22.8 nM
same,potency estimated from few doses,TNK1; CATDS: 0.12102048296208601,87.9 nM
O=S(=O)(CCOCc1ccc(-c2ccc3ncnc(Nc4ccc(OCc5cccc(F)c5)c(Cl)c4)c3c2)o1)c1ccccc1 [GW615311X],potency estimated from few doses,CSNK2A1;CSNK2A3,2130 nM
same,potency estimated from few doses,FYN; CATDS: 3.12916843215739E-2,1080 nM
NS(=O)(=O)CCc1cccc(Nc2nccc(-c3c(-c4cccc(NC(=O)c5c(F)cccc5F)c4)nn4ccccc34)n2)c1 [GSK336735A],potency estimated from few doses,ABL2; CATDS: 7.5550907623065294E-2,635 nM
same,potency estimated from few doses,FYN; CATDS: 5.89205391615404E-2,1140 nM
same,potency estimated from few doses,HCK; CATDS: 9.1712833747147296E-2,439 nM
same,potency estimated from few doses,LCK; CATDS: 8.1556930046594894E-2,546 nM
same,potency estimated from few doses,RET; CATDS: 0.15467463345214499,196 nM
same,potency estimated from few doses,RIPK3; CATDS: 7.11931563666406E-2,719 nM
same,potency estimated from few doses,TNK1; CATDS: 8.7840058842797303E-2,475 nM
same,potency estimated from few doses,YES1; CATDS: 0.104182093569698,354 nM

# — paper PMC11062922 (Nature Chemical Biology, 2023)
